Bioassay records: PubChem, National Center for Advancing Translational Sciences (NCATS)
RORg inh: qHTS for inhibitors of ROR gamma transcriptional activity | hit rate 5.4% among 310,000 | Drosophila S2 Gal4-RORgamma UAS-luciferase reporter, 20 h | Potency, µM (top dose mostly 53.6 µM), usual class: inhibitors; also: nearly all actives have a fitted effect of over 60% in size
Target sequence (P51450 whole entry, looked up, the tested form may be a part): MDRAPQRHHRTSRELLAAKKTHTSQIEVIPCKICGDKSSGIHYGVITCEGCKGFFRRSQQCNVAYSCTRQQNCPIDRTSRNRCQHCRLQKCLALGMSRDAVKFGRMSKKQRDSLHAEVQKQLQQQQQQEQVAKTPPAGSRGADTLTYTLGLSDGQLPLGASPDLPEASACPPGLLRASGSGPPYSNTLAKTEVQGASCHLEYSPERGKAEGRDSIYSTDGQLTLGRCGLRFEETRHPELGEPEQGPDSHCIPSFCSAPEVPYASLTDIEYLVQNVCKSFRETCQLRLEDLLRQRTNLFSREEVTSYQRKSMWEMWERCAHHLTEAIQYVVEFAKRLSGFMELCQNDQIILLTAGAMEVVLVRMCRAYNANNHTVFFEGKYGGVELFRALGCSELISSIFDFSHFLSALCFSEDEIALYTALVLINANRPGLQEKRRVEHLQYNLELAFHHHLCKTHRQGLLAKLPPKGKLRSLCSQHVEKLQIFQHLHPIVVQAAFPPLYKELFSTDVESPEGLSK
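Luciferase reporter read in Schneider cells carrying Gal4-RORγ (mouse) and UAS-Photinus luciferase; cells given compound 1 h before 700 uM copper sulfate induction, then incubated 20 h at ambient temperature.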
Gal4-VP16 FLuc: VP16 counterscreen qHTS for inhibitors of ROR gamma transcriptional activity. Drosophila S2 Gal4-VP16 UAS-luciferase, luminescence, 20 h. Potency, µM (doses to about 53.6 µM), hits mostly inhibitors. hit rate 3.5% among 310,000;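 also: Gal4-VP16 expression switched on by copper sulfate through the metallothionein promoter; nearly all actives have a fitted effect of over 50% in size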
KinaseGlo FLuc: Counterscreen for Luciferase (Kinase-Glo TM) Inhibition | Luciferin 4-monooxygenase (Photuris pensylvanica), Q27757 | Kinase-Glo luciferase, ATP luminescence, 8 min | Potency, µM (highest dose often 38.3 µM), actives largely listed as inhibitors | hit rate 0.28% among 200,000 | AID 1379, 2008; also: nearly all actives have a fitted effect of over 60% in size
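Compounds were added to a substrate mix at pH 7.2 (50 mM imidazole, 10 uM ATP, within the enzyme's linear range), followed by Kinase-Glo detection reagent; luminescence was measured after 8 minutes at ambient temperature.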
Hits are given with their value; – = inactive; ? = inconclusive; · = no result shown; [ ] = remark or other dose. A selection: hits, their analogues and other compounds. The true share with any hit is near 6.2%. Calls follow the shape of the dose curve; as a rule, active = well fitted curve in the direction sought with a large enough effect; inconclusive = small, poorly fitted or top-dose-only effect, or another doubt; inactive = no such curve, though single readings can be large; an effect the other way counts as inactive or inconclusive.

SMILES	RORg inh	Gal4-VP16 FLuc	KinaseGlo FLuc
CNC(=S)N=Nc1c(O)[nH]c2ccc(C(C)C)cc12	4µM	2.8µM	·
COc1cccc(-c2nc(-c3ccccc3)no2)c1	–	?	–
Cn1cccc1C(=O)N1CCC[C@@]2(CCN(c3ccccc3)C2)C1	–	–	–
CN[C@H]1[C@@H](O)[C@@H](NC)[C@@H]2O[C@@]3(O)C(=O)C[C@@H](C)O[C@H]3O[C@H]2[C@H]1O	–[2.98 µM]	–	–
CCOC(=O)C1=NOC(C(=O)NN(C)c2ncc(C(F)(F)F)cc2Cl)C1 (stereo not given)	–	–	–
Cn1/c(=N/NC(=O)c2ccccc2Br)sc2ccccc21	–	?	–
O=C(N/N=C/c1cc([N+](=O)[O-])ccc1O)C(O)(c1ccccc1)c1ccccc1	0.89µM	0.89µM	·
CS(=O)(=O)c1ccc(C(=O)NCc2ccccc2F)cc1	–	–	–
CC(=O)Nc1ccn(C2OC(C(COC(C)=O)NC(=O)C(C)NC(=O)OC(C)(C)C)C(OC(C)=O)C2OC(C)=O)c(=O)n1 (stereo not given)	–	–	·
C/C(=N\NC(N)=O)c1ccccc1	–	–	–
CCN(CC)S(=O)(=O)c1ccc(N2CCN(C)CC2)c(NC(=O)c2cc(=O)c3ccccc3o2)c1	–	–	·
COc1cccc(/C=N/NC(=O)C(=O)NCc2cccnc2)c1O	11.2µM	?	–
Cc1cc(C(=O)CCl)c(C)n1-c1cccc(S(=O)(=O)N2CCOCC2)c1	10µM	–[10 µM]	–
CC(C)c1nnc(NC(=O)c2cccs2)s1	?	?	–
Cc1ccn2c(C(=O)NN=C3CCN(C)CC3)c(C)nc2c1	–	–	–
Cc1ccc(Nc2nc3ccccc3s2)cc1	?	?	–
CNc1nc(N)c(C(=O)C23CC4CC(CC(C4)C2)C3)s1	–	–[10 µM]	–
COc1ccc2oc(-c3ccc(NC(=O)c4ccc(N5CCOCC5)c([N+](=O)[O-])c4)cc3)nc2c1	–	–	–
CCOc1ccccc1Nc1ccc(N)cc1S(=O)(=O)O	·	·	–[7.66 µM]
Cc1ccc(N(CN2C(=O)c3ccccc3C2=O)C(=O)c2ccc([N+](=O)[O-])cc2[N+](=O)[O-])cc1	–	–	–
O=C(Cc1cccc(C(F)(F)F)c1)Nc1ccccc1N1CCCC1	?	–	·
O=C(CN(Cc1ccccc1)S(=O)(=O)c1ccccc1)N/N=C/c1ccc2c(c1)OCO2	–	0.89µM	–
C(=N\Nc1nc(-c2cccnc2)nc2ccccc12)/c1ccccc1	?	–	·
CCCc1cc(=O)oc2cc(C)cc(OCC(=O)N3CCC(C(=O)O)CC3)c12	–	–	·
CNC(=O)c1[nH]cnc1C(=O)Nc1ccc(Cl)cc1	4µM	7.1µM	·
SMILES	RORg inh	Gal4-VP16 FLuc	KinaseGlo FLuc
C[N+](C)(C)CC(=O)N/N=C\c1c(O)ccc2ccccc12	·	·	–[7.66 µM]
Cc1cc(C(=O)N/N=C/c2sccc2C)no1	?	?	–
CN(C(=O)c1cc(-c2ccccc2)on1)C1CCCCC1	–	–	·
CCCCN(CC)S(=O)(=O)c1ccc(C(=O)N(CCCN(C)C)c2nc3cc(C)cc(C)c3s2)cc1	11µM	?	–
C/C(=N\NC(=S)NC(C)C)c1ccccc1	0.562µM	3.55µM	·
C/C(=N\NC(=S)Nc1cccc(C)c1)c1cc2ccccc2o1	2.51µM	?	–
O=C(Nc1ccccc1)c1ccc(Nc2c([N+](=O)[O-])cc([N+](=O)[O-])c3ccccc23)cc1	–	–	–
Cc1nc2ccccc2n(CC(=O)Nc2cc(Cl)cc(Cl)c2)c1=O	–	–	–
O=C(N/N=C/c1cccs1)c1cc(-c2ccc3ccccc3c2)n[nH]1	3.16µM	5.01µM	–
Cc1cc(C(=O)CN2C(=O)CN(C)C2=O)c(C)n1-c1cccc(S(=O)(=O)N2CCOCC2)c1	–	–	–
COc1cccc(NC(=S)NN=C2CCCCCC2)c1	12.6µM	?	–
CCCCOc1ccc(C(=O)N(Cc2ccco2)C2CCS(=O)(=O)C2)cc1 (stereo not given)	–	–	·
OCCNc1c2ccccc2nc2c(F)c(F)c(F)c(F)c12	10µM	7.94µM	–
N#Cc1cccc(NC(=O)NCCc2c[nH]c3ccccc23)c1	?	–	–
O=C(Nc1cc(C(F)(F)F)ccc1N1CCOCC1)c1ccccc1	–	–	–
COCCC(=O)N1CCC(Oc2ccc(C(=O)NC3CCCCC3)cc2)CC1	–	–	·
O=C(NC(Cc1cc(=O)[nH]c2ccccc12)C(=O)O)c1ccc(Cl)cc1 (stereo not given)	–	–	–
COc1ccc([N+](=O)[O-])cc1/C=N/NC(=O)CNC(=O)c1cccc(F)c1	10µM	?	–
S=c1[nH]nc(Cc2ccc(Br)cc2)n1/N=C/c1ccc(Cl)cc1	–	–	–
Cc1cc(C)cc(NC(=S)NCc2ccncc2)c1	?	–	–
CC[C@@H](C(=O)n1nc(C)cc1C)[C@H](NS(=O)(=O)c1ccc(C)cc1)c1ccccc1	–	–	–
CCCCC(=O)Nc1ccccc1C(C)C	–	–	–
COC(=O)/C=C(\C)NC(=O)c1ccccc1Cl	–	–	–
COc1ccc(C(=O)NC2CCc3ccccc32)cc1OC1CCN(C(C)=O)CC1 (stereo not given)	–	–	·
O=C(CCc1nnc2ccc(NCc3ccc(Cl)cc3)nn12)NC1CCCCC1	–	–	·
SMILES	RORg inh	Gal4-VP16 FLuc	KinaseGlo FLuc
CCOc1ccc(/C=C/C(=O)Nc2cccc(C(C)=O)c2)cc1	1.12µM	4.47µM	–
COC(=O)/C=c1/sc2nc3ccccc3n2c1=O	–	–	–
CCC1CCCCN1C(=S)NC(=O)c1ccc(F)c(S(=O)(=O)N2CCOCC2)c1 (stereo not given)	0.56µM	1.6µM	–
O=C(COC(=O)c1ccccc1C(=O)c1ccccc1)NCCc1ccc(Cl)cc1Cl	–	–	–
O=C(NC(=S)NCCSc1ccccc1)c1cccnc1	13µM	?	–
COc1cccc(NC(=S)NNC(=O)Cn2nc([N+](=O)[O-])cc2C)c1	–	–[10 µM]	–
CCCCCCCCCCCCCCCCn1cc[n+](Cc2ccccc2)c1C	?	7.08µM	·
O=C(/C=C/c1ccco1)NC(=S)NNC(=O)c1ccco1	?	–	–
CN=c1scc(-c2cccs2)n1/N=C/c1ccccc1O	–[10 µM]	–	?
O=C(CSc1nnc(CNc2ccc(Cl)cc2)o1)Nc1nc2c(s1)CCCC2	11µM	?	–
Cc1ccc(C(C)NC(=O)Cc2cccs2)cc1C (stereo not given)	–	–	·
CCC1CCCCN1C(=S)NC(=O)c1cccs1 (stereo not given)	0.71µM	1.1µM	–
O=C(O)c1cc(N(Cc2ccccc2O)Cc2ccccc2O)ccc1O	–	–	·
CCOC(=O)/C(=N\Nc1ncnc2ccccc12)c1ccc(OC)cc1	7.08µM	14.1µM	·
COC(=O)c1sccc1NC(=O)Nc1cc(C)ccc1OC	–	–	·
COc1ccc(O)c(C(=O)c2cnc3c(c2)c(C)nn3CCO)c1	–	–	·
